Source: PubChem BioAssay AID1159580 (chemical genetic matrix, 2015)
About 2,000 (36%) of roughly 5,500 compounds were called active. About 18% were inconclusive and are not listed. No stated cut-off is given here; in the data, active means normalized growth mostly below about 0.91 (no sharp cut-off); inconclusive means no clear call, values can overlap the other calls; inactive means mostly above about 0.92. Some of the results follow.

Experiment: chemical genetic growth profiling, strain panel (AID 1159580);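 further: tested at 20 µM; growth read once vehicle control cultures reached saturation at 30 °C; 1 = growth at the plate median or of vehicle wells; lower values mean less growth of the strain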
Details: growth OD

Measured: normalized growth

CC(=O)O[C@H]1CC[C@]2(C)C3CC[C@@]4(C)C(CC5O[C@@]6(CCC(C)CO6)[C@@H](C)C54)C3CC[C@@H]2C1 (stereo partly specified)
inactive: S. cerevisiae deletion strains, locus YJR066W, strain TOR1, active compounds read low 0.946 | S. cerevisiae deletion strains, locus YJR075W, strain HOC1, active compounds read low 0.982 | S. cerevisiae deletion strains, locus YKL009W, strain mrt4, active compounds read low 1.04 | S. cerevisiae deletion strains, locus YKL068W, active compounds read low 1 | S. cerevisiae deletion strains, locus YKL160W, strain elf1, active compounds read low 1.01 | S. cerevisiae deletion strains, locus YKL190W, strain CNB1, active compounds read low 1 | S. cerevisiae deletion strains, locus YKR001C, strain vps1, active compounds read low 0.998 | S. cerevisiae deletion strains, locus YKR026C, strain gcn3, active compounds read low 1.02 | S. cerevisiae deletion strains, locus YKR091W, strain srl3, active compounds read low 1.02 | S. cerevisiae deletion strains, locus YLL001W, strain dnm1, active compounds read low 1.01 | S. cerevisiae deletion strains, locus YLL026W, active compounds read low 1.02 | S. cerevisiae deletion strains, locus YLL041C, strain sdh2, active compounds read low 1.02 | S. cerevisiae deletion strains, locus YLR027C, strain aat2, active compounds read low 1 | S. cerevisiae deletion strains, locus YLR039C, strain RIC1, active compounds read low 0.992 | S. cerevisiae deletion strains, locus YLR058C, strain SHM2, active compounds read low 0.993 | S. cerevisiae deletion strains, locus YLR102C, strain apc9, active compounds read low 0.991 | S. cerevisiae deletion strains, locus YLR113W, strain HOG1, active compounds read low 0.963 | S. cerevisiae deletion strains, locus YLR221C, strain rsa3, active compounds read low 1.03 | S. cerevisiae deletion strains, locus YLR258W, strain gsy2, active compounds read low 1.01 | S. cerevisiae deletion strains, locus YLR262C, strain YPT6 (second series), active compounds read low 1.01 | S. cerevisiae deletion strains, locus YLR268W, strain sec22, active compounds read low 0.998 | S. cerevisiae deletion strains, locus YLR320W, strain mms22, active compounds read low 1.03 | S. cerevisiae deletion strains, locus YLR330W, strain CHS5, active compounds read low 0.984 | S. cerevisiae deletion strains, locus YLR342W, strain FKS1 (second series), active compounds read low 1.01 | S. cerevisiae deletion strains, locus YLR342W, strain FKS1, active compounds read low 1.03 | S. cerevisiae deletion strains, locus YLR357W, strain rsc2, active compounds read low 1.01 | S. cerevisiae deletion strains, locus YLR370C, strain arc18, active compounds read low 1.02 | S. cerevisiae deletion strains, locus YLR371W, strain rom2, active compounds read low 0.99 | S. cerevisiae deletion strains, locus YLR384C, strain iki3, active compounds read low 0.99 | S. cerevisiae deletion strains, locus YLR418C, strain cdc73, active compounds read low 0.947 | S. cerevisiae deletion strains, locus YML016C, strain PPZ1, active compounds read low 0.992 | S. cerevisiae deletion strains, locus YML032C, strain rad52, active compounds read low 0.977 | S. cerevisiae deletion strains, locus YML120C, strain ndi1, active compounds read low 1.03 | S. cerevisiae deletion strains, locus YML124C, strain tub3, active compounds read low 0.979 | S. cerevisiae deletion strains, locus YMR058W, strain fet3, active compounds read low 1.01 | S. cerevisiae deletion strains, locus YMR078C, strain ctf18, active compounds read low 1 | S. cerevisiae deletion strains, locus YMR125W, strain sto1, active compounds read low 1.03 | S. cerevisiae deletion strains, locus YMR129W, active compounds read low 1 | S. cerevisiae deletion strains, locus YMR205C, strain PFK2, active compounds read low 0.999 | S. cerevisiae deletion strains, locus YMR223W, strain ubp8, active compounds read low 0.984 | S. cerevisiae deletion strains, locus YMR231W, strain pep5, active compounds read low 1.01 | S. cerevisiae deletion strains, locus YMR263W, strain SAP30, active compounds read low 0.996 | S. cerevisiae deletion strains, locus YMR307W, strain GAS1, active compounds read low 1.12 | S. cerevisiae deletion strains, locus YNL067W, strain RPL9B, active compounds read low 0.98 | S. cerevisiae deletion strains, locus YNL071W, strain lat1, active compounds read low 1 | S. cerevisiae deletion strains, locus YNL128W, strain TEP1, active compounds read low 0.998 | S. cerevisiae deletion strains, locus YNL153C, strain GIM3, active compounds read low 0.984 | S. cerevisiae deletion strains, locus YNL183C, strain NPR1, active compounds read low 0.964 | S. cerevisiae deletion strains, locus YNL209W, strain ssb2, active compounds read low 1 | S. cerevisiae deletion strains, locus YNL233W, strain BNI4, active compounds read low 1.02 | S. cerevisiae deletion strains, locus YNL248C, strain rpa49, active compounds read low 1.02 | S. cerevisiae deletion strains, locus YNL250W, strain rad50, active compounds read low 0.975 | S. cerevisiae deletion strains, locus YNL271C, strain bni1, active compounds read low 0.989 | S. cerevisiae deletion strains, locus YNL298W, strain CLA4, active compounds read low 1 | S. cerevisiae deletion strains, locus YNL307C, strain MCK1, active compounds read low 0.996 | S. cerevisiae deletion strains, locus YNL322C, strain KRE1 (second series), active compounds read low 1.03 | S. cerevisiae deletion strains, locus YNR049C, strain mso1, active compounds read low 0.995 | S. cerevisiae deletion strains, locus YNR052C, strain pop2, active compounds read low 0.983 | S. cerevisiae deletion strains, locus YOL012C, strain htz1 0.761 | S. cerevisiae deletion strains, locus YOL147C, strain pex11, active compounds read low 0.986 | S. cerevisiae deletion strains, locus YOR001W, strain rrp6, active compounds read low 1.01 | S. cerevisiae deletion strains, locus YOR061W, strain CKA2, active compounds read low 0.999 | S. cerevisiae deletion strains, locus YOR069W, strain VPS5, active compounds read low 0.983 | S. cerevisiae deletion strains, locus YOR070C, strain gyp1, active compounds read low 1.02 | S. cerevisiae deletion strains, locus YOR080W, strain dia2, active compounds read low 1.01 | S. cerevisiae deletion strains, locus YOR083W, strain WHI5, active compounds read low 1.04 | S. cerevisiae deletion strains, locus YOR106W, strain vam3, active compounds read low 1.02 | S. cerevisiae deletion strains, locus YOR136W, strain idh2, active compounds read low 0.993 | S. cerevisiae deletion strains, locus YOR144C, strain elg1, active compounds read low 0.994 | S. cerevisiae deletion strains, locus YOR184W, strain ser1, active compounds read low 1.03 | S. cerevisiae deletion strains, locus YOR231W, strain MKK1, active compounds read low 0.988 | S. cerevisiae deletion strains, locus YOR265W, strain rbl2, active compounds read low 1.02 | S. cerevisiae deletion strains, locus YOR270C, strain vph1, active compounds read low 1 | S. cerevisiae deletion strains, locus YOR290C, strain snf2, active compounds read low 1.03 | S. cerevisiae deletion strains, locus YOR316C, strain cot1, active compounds read low 0.989 | S. cerevisiae deletion strains, locus YPL051W, strain arl3, active compounds read low 1.02 | S. cerevisiae deletion strains, locus YPL078C, strain atp4, active compounds read low 1.04 | S. cerevisiae deletion strains, locus YPL106C, strain sse1, active compounds read low 0.978 | S. cerevisiae deletion strains, locus YPL240C, strain hsp82, active compounds read low 1 | S. cerevisiae deletion strains, locus YPL256C, strain CLN2, active compounds read low 0.957 | S. cerevisiae deletion strains, locus YPR119W, strain clb2, active compounds read low 0.984 | S. cerevisiae deletion strains, locus YPR141C, strain kar3, active compounds read low 0.98 | S. cerevisiae deletion strains, locus YPR163C, strain tif3, active compounds read low 0.986 | S. cerevisiae deletion strains, locus YPR167C, strain met16, active compounds read low 1 | S. cerevisiae deletion strains, strain wtn01, active compounds read low 1.01 | S. cerevisiae strains, strain wild type, active compounds read low 1.01
